The panel holds about 83,000 compounds, 20% with a hit somewhere; the sample as a whole holds those more often.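 Step 1: grow cells in 96-well plates. Step 2: add test compound at a single concentration. Step 3: incubate 48 h. Step 4: record percent growth.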 Unmarked numbers belong to inactive results. Calls of active or inactive are those of the source. Rule for the calls: active = growth percent below 10; inactive = the rest.

Test systems include RPMI-8226 leukemia; OVCAR-8 ovarian; OVCAR-5 ovarian; OVCAR-4 ovarian; SK-OV-3 ovarian; IGROV1 ovarian; OVCAR-3 ovarian; HS 578T breast; NCI/ADR-RES ovarian; T-47D breast; BT-549 breast; MDA-MB-435 melanoma; SW-620 colon; HCT-116 colon; HCC-2998 colon; KM12 colon; MCF7 breast.
Holding throughout (experiment): NCI-60 one-dose screen, 48 h (100 = growth as untreated, 0 = no growth, -100 = all killed)
Holding throughout (details): 10 µM unless noted

Consider `CCOC(=O)CNS(=O)(=O)CC(=O)c1ccccc1`, for which the growth in the assay with RPMI-8226 leukemia was 96.1%; with OVCAR-8 ovarian, 108%; with OVCAR-5 ovarian, 101%; in the assay with OVCAR-4 ovarian it was 85.4%; in the assay on SK-OV-3 ovarian it was 105%; in the assay on IGROV1 ovarian, 94.6%. Besides, the growth was 126% with OVCAR-3 ovarian; 124% in the assay on HS 578T breast; 102% in the assay on NCI/ADR-RES ovarian; 91.9% with T-47D breast; 86.4% with BT-549 breast; 99.7% with MDA-MB-435 melanoma. For the same compound, the growth in the assay with SW-620 colon was 110%; in the assay on HCT-116 colon, 103%; with HCC-2998 colon it was 92.2%; in the assay with KM12 colon it was 108%.

For `C/C=C(/C)C(=O)OC1C=C(CO)C(=O)C(OC(=O)C(C)(O)C(C)Cl)C1C(C)C` (stereo not drawn), the growth in the assay with RPMI-8226 leukemia is -33.5% (active); in the assay with OVCAR-8 ovarian it was 3.78% (active); with OVCAR-5 ovarian it was -43.2% (active); with OVCAR-4 ovarian it was 14.1%; with SK-OV-3 ovarian it was 35.8%; in the assay with IGROV1 ovarian, -29.7% (active). The growth is -41.4% (active) in the assay on OVCAR-3 ovarian; 30.7% in the assay on HS 578T breast; 9.46% (active) with NCI/ADR-RES ovarian; -9.98% (active) with BT-549 breast; -23.2% (active) with MDA-MB-435 melanoma; -45.7% (active) in the assay with SW-620 colon. Moreover, the growth was 8.43% (active) in the assay with MCF7 breast, -56.5% (active) in the assay on HCT-116 colon, -76.3% (active) in the assay on HCC-2998 colon and -45.1% (active) in the assay on KM12 colon.

Take `CCOc1ccc(Br)cc1/C=C(\C#N)c1ccc([N+](=O)[O-])cc1`: the growth in the assay on RPMI-8226 leukemia was 84.7%; with OVCAR-8 ovarian it was 70%; with OVCAR-5 ovarian it was 94.6%; with OVCAR-4 ovarian it was 45.2%; in the assay on SK-OV-3 ovarian it was 44.4%; with IGROV1 ovarian it was 71.4%. The growth is 65.8% in the assay on OVCAR-3 ovarian; 7.59% (active) in the assay on HS 578T breast; 85.2% in the assay with NCI/ADR-RES ovarian; 66.4% in the assay with T-47D breast; 96.5% in the assay with BT-549 breast; 85% in the assay with MDA-MB-435 melanoma. Further, the growth in the assay on MCF7 breast was 23.4%; in the assay on HCT-116 colon it was 67.9%; in the assay with KM12 colon, 94.5%.

`COc1cc2c(cc1OC)C(Cc1cc(OC)c(OC)cc1[N+](=O)[O-])=NCC2`: the growth was 78.1% in the assay on RPMI-8226 leukemia; 98% in the assay on OVCAR-8 ovarian; 73.6% in the assay on OVCAR-5 ovarian; 91.6% in the assay on OVCAR-4 ovarian; 89.8% in the assay on SK-OV-3 ovarian; 98.1% in the assay with IGROV1 ovarian. Further, the growth was 95.4% in the assay with OVCAR-3 ovarian; 87.8% in the assay on HS 578T breast; 81.8% in the assay on NCI/ADR-RES ovarian; 78.5% with T-47D breast; 56.6% in the assay with BT-549 breast; 90.9% in the assay with MDA-MB-435 melanoma. The growth in the assay on SW-620 colon was 82%; in the assay with MCF7 breast, 94%; in the assay on HCT-116 colon, 62.2%; with HCC-2998 colon, 89.5%; with KM12 colon, 88%.

As to `COc1cc(C(=O)Nc2ccc(N(C)C)cc2)cc(OC)c1OC`, the growth was 97.7% in the assay with RPMI-8226 leukemia; 92.2% in the assay with OVCAR-8 ovarian; 94.7% with OVCAR-5 ovarian; 93.1% with OVCAR-4 ovarian; 85.7% in the assay with SK-OV-3 ovarian; 93.7% in the assay on IGROV1 ovarian. Besides, the growth in the assay with OVCAR-3 ovarian is 101%; with HS 578T breast, 95.5%; in the assay with NCI/ADR-RES ovarian, 87.3%; in the assay with T-47D breast, 91.1%; with BT-549 breast, 96.7%; with MDA-MB-435 melanoma it was 1.26% (active). Besides, the growth is 85.9% in the assay with SW-620 colon; 77.8% in the assay on MCF7 breast; 89% with HCT-116 colon; 92.1% with HCC-2998 colon; 81% with KM12 colon.

Regarding `CN1CCN(Cc2ccc(NC(=O)c3cncc(C#Cc4c(N)ncc5ccc(F)cc45)c3)cc2C(F)(F)F)CC1`, the growth in the assay on RPMI-8226 leukemia was 5.38% (active); in the assay on OVCAR-8 ovarian, 53.8%; with OVCAR-5 ovarian, -84.6% (active); in the assay on OVCAR-4 ovarian it was 36.1%; with SK-OV-3 ovarian, 60%; in the assay on IGROV1 ovarian it was 11%. The growth in the assay on OVCAR-3 ovarian is 63.2%; in the assay with HS 578T breast, -8.53% (active); in the assay with NCI/ADR-RES ovarian, 48.2%; with BT-549 breast it was 36.7%; with MDA-MB-435 melanoma it was -80.1% (active); with SW-620 colon, -43.2% (active). Further, the growth in the assay with MCF7 breast is 6.26% (active); with HCT-116 colon it was 4.69% (active); in the assay on HCC-2998 colon, 42.2%; with KM12 colon, -24.9% (active).

As for `CCC(C)(CC)c1ccc(O)c(C)c1`, the growth is 98.8% in the assay on RPMI-8226 leukemia; 109% with OVCAR-8 ovarian; 109% with OVCAR-5 ovarian; 109% with OVCAR-4 ovarian; 93.4% with SK-OV-3 ovarian; 106% with IGROV1 ovarian. For the same compound, the growth was 116% in the assay on OVCAR-3 ovarian; 101% with HS 578T breast; 102% in the assay on NCI/ADR-RES ovarian; 101% in the assay with T-47D breast; 98.9% with BT-549 breast; 109% in the assay on MDA-MB-435 melanoma. The growth with SW-620 colon is 107%; in the assay on MCF7 breast it was 99%; in the assay with HCT-116 colon it was 96.6%; in the assay on HCC-2998 colon it was 116%; in the assay with KM12 colon, 107%.

For the compound `Cc1ccc(C(=O)Nc2ccc(CN3CCN(C)CC3)c(C(F)(F)F)c2)cc1C#Cc1cncc2ncccc12`, the growth in the assay with RPMI-8226 leukemia is -53.5% (active); with OVCAR-8 ovarian, -76.8% (active); in the assay on OVCAR-5 ovarian, -93.9% (active); in the assay with OVCAR-4 ovarian, -87.5% (active); in the assay on SK-OV-3 ovarian, -12.6% (active); in the assay with IGROV1 ovarian it was -82.7% (active). Further, the growth was 24.8% in the assay with OVCAR-3 ovarian; -32.4% (active) in the assay on HS 578T breast; 4.19% (active) with NCI/ADR-RES ovarian; -82.3% (active) in the assay with BT-549 breast; -93.3% (active) in the assay with MDA-MB-435 melanoma; -66.6% (active) with SW-620 colon. Also, the growth with MCF7 breast is -65.4% (active); in the assay on HCT-116 colon, -84.7% (active); with HCC-2998 colon, 34.8%; with KM12 colon, -81.6% (active).

`O=C(/C=C/c1cccc(O)c1)c1cccc(-n2cc(-c3ccc(Cl)cc3)[nH]c2=O)c1`: the growth with RPMI-8226 leukemia was -53.2% (active); in the assay with OVCAR-8 ovarian, -2.92% (active); with OVCAR-5 ovarian it was -47.3% (active); with OVCAR-4 ovarian, 10.4%; in the assay on SK-OV-3 ovarian it was 37.7%; with IGROV1 ovarian, -42.9% (active). The growth in the assay on OVCAR-3 ovarian is -79.7% (active); in the assay on HS 578T breast, -48.4% (active); with NCI/ADR-RES ovarian it was 3.39% (active); in the assay on T-47D breast it was -0.126% (active); with BT-549 breast it was -42.5% (active); with MDA-MB-435 melanoma it was -9.55% (active). Further, the growth in the assay with SW-620 colon is -75.4% (active); with MCF7 breast, -8.69% (active); in the assay on HCT-116 colon, -85.2% (active); with HCC-2998 colon, -64.4% (active); with KM12 colon, -73.3% (active).

As for `CN1CCN(Cc2ccc(NC(=O)c3ccc(C#Cc4c(N)ncc5ccc(F)cc45)cc3)cc2C(F)(F)F)CC1`, the growth in the assay with RPMI-8226 leukemia was -43.3% (active); in the assay with OVCAR-8 ovarian, -28.4% (active); in the assay with OVCAR-5 ovarian, -52.8% (active); in the assay on OVCAR-4 ovarian, -19.9% (active); in the assay with SK-OV-3 ovarian, 64%; with IGROV1 ovarian, -50.6% (active). For the same compound, the growth in the assay on OVCAR-3 ovarian was -25.9% (active); with HS 578T breast, 29.9%; with NCI/ADR-RES ovarian, -12.3% (active); with BT-549 breast, 27.7%; with MDA-MB-435 melanoma, -92% (active); in the assay with SW-620 colon, -52.5% (active). In addition, the growth in the assay on MCF7 breast is -77.3% (active); in the assay on HCT-116 colon, -95.4% (active); with HCC-2998 colon it was -82.9% (active); in the assay with KM12 colon, -75.5% (active).

The values above are taken from PubChem BioAssay (NCI).
